# Assay outcomes as filed in PubChem BioAssay.
# In the library only some 2.3% were active in any assay of this set; here they are far more common.
# Rtt109 Vps75 = inhibitors of Candida albicans Rtt109/Vps75 histone acetyltransferase; Q5AAJ8; purified Rtt109/Vps75, ThioGlo CoA-SH fluorescence, 4 h; inhibition, % at 34.9 µM; hit rate 0.16% among 330,000;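 active means inhibition of at least 50% in every replicate; inconclusive means best replicate reaches 50% inhibition but some replicates fall short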
# Target sequence (Q5AAJ8 whole entry, looked up): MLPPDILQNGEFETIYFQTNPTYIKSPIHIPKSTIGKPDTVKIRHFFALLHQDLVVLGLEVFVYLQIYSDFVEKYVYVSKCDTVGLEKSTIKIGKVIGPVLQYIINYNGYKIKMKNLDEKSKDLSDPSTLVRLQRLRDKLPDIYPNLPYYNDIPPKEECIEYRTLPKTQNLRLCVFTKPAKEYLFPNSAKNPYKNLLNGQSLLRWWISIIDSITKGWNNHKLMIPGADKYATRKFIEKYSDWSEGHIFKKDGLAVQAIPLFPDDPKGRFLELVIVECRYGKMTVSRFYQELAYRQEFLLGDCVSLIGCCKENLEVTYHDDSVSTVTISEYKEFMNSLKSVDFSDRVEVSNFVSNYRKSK
# PDI inh = inhibitors of human protein disulfide isomerase | hit rate 0.052% among 350,000 | PDI insulin aggregation turbidity, A650, 90 min | inhibition, % at 10 µM | P07237 | AID 588391;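 active means mean inhibition across replicates of 30% or more, whatever share of single replicates reach that level; inconclusive means mean inhibition below 30% while every single replicate reaches 30%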
# DENV2 CPE = protects cells from dengue virus 2 cytopathic effect; DENV2-infected cells, cytopathic effect rescue, plate reader; CPE inhibition, % at 9.99 µM; hit rate 1.7% among 350,000; in the data active means CPE inhibition above about 20%, passing the limit was not always enough; inconclusive means no clear call, values can overlap the other calls; tested in BHK-21 cells
# ERp5 inh = inhibitors of human ERp5. Q15084. ERp5 insulin aggregation, absorbance 650 nm, 90 min. hit rate 0.05% among 350,000. inhibition, % at 9.99 µM;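 active means mean replicate inhibition above about 25%, with every replicate also reaching it, limit read from the data, passing the limit was not always enough; inconclusive means only one of those two criteria met; inactive means neither criterion met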
# SIRT5 block = inhibitors of human sirtuin-5 desuccinylase | Q9NXA8 | Purified SirT5, succinyl-peptide AMC, trypsin-coupled fluorescence | inhibition, % at 15 µM | hit rate 1.1% among 330,000; in the data active means inhibition above about 15%; inconclusive means no clear call, values can overlap the other calls
# A number is an active result; - = inactive; ? = inconclusive; . = no result given; ! = not active in a repeat.
SMILES,Rtt109 Vps75,PDI inh,DENV2 CPE,ERp5 inh,SIRT5 block
CN(CC(=O)Nc1ccc(F)cc1)C(=O)COc1ccccc1Cc1ccccc1,51,-,-,-,-
Cc1ccc(Nc2ccc(N)cc2S(=O)(=O)O)cc1,?,-,-,-,56
CO[C@@H]1CN(C)C(=O)c2ccc(NC(=O)C3CCCC3)cc2OC[C@@H](C)N(C(=O)Nc2ccc(C(F)(F)F)cc2)C[C@H]1C,.,.,-,-,-
CCOC(=O)Cn1c(C)[n+](CC(=O)c2ccccc2)c2ccccc21,55,-,-,-,-
O=C(/C=C/c1ccccc1)c1cc(Br)ccc(=O)c1O,-,-,.,.,.
COc1ccc2c3c(n(C)c2c1)[C@H](CO)N(C(=O)C1CCCC1)CC31CCN(C(=O)Nc2cccc(F)c2)CC1,.,.,28,-,-
C[C@@H]1CN([C@@H](C)CO)C(=O)c2cc(C#CCN(C)C)cnc2O[C@H]1CN(C)C(=O)Cc1cccnc1,.,.,-,-,-
COc1cccc(NC(=O)Nc2ccc3c(c2)OC[C@H](C)NC[C@@H](C)[C@H](OC)CN(C)C3=O)c1,.,.,22,-,-
Cc1cccc(S(=O)(=O)N2CC[C@@H]3[C@H](CO)Nc4ccc(-c5ccccc5F)cc4[C@@H]32)c1,.,.,-,.,.
COc1ccc(NC(=O)N(C)C[C@H]2OCc3cnnn3CCCC(=O)N([C@@H](C)CO)C[C@H]2C)c(OC)c1,.,-,26!,-,-
C[C@@H]1CN([C@H](C)CO)C(=O)c2cc(NS(C)(=O)=O)ccc2O[C@@H](C)CCCCO[C@@H]1CN(C)S(=O)(=O)c1ccc(Cl)cc1,.,.,-,-,-
CCCNC(=O)[C@H]1[C@H](CO)[C@H]2Cn3c(ccc(/C=C/c4ccccc4)c3=O)[C@@H]1N2C(C)=O,.,.,-,71,-
COc1ccccc1N(C(=O)c1snc(C(N)=O)c1N)C(C(=O)NC1CCCCC1)c1cccc(OC)c1OC (configuration not stated),53.3,-,-,-,-
C[C@H]1CN([C@@H](C)CO)S(=O)(=O)c2ccc(C3=CCCCC3)cc2O[C@@H]1CN(C)C(=O)c1ccc(F)cc1,.,.,-,-,16
CN1c2ccc(Br)cc2[C@H]2[C@H](CCN2S(=O)(=O)c2ccccc2F)[C@@H]1CO,.,.,40,-,-
O=C(C[C@H]1CC[C@H](NC(=O)C2CCC2)[C@H](CO)O1)NCc1ccccc1Cl,.,.,-,-,25
O=C(NC[C@H]1CC[C@H]2[C@H](CN2Cc2cccc(Cl)c2)O1)C1CCOCC1,.,.,58,-,-
O=C(Nc1ccc(Cl)cc1)Nc1cccc(C(=O)O)c1,-,-,-,-,-
CC(C)C(=O)Nc1ccc2c(c1)C(=O)N(C)[C@H]1CC[C@@H](CC(=O)NCc3ccccc3)O[C@@H]1CO2,.,.,32,-,-
O=C(CCCc1ccccc1)Nc1cccc([N+](=O)[O-])c1,-,-,40,-,-
COc1ccc(NC(=O)Nc2cccc3c2O[C@H](CN(C)S(=O)(=O)c2cn(C)cn2)[C@@H](C)CN([C@@H](C)CO)C3=O)cc1,.,.,-,-,-
C[C@H](CO)N1C[C@H](C)[C@H](CN(C)S(=O)(=O)c2cn(C)cn2)Oc2ncc(C#Cc3ccccc3)cc2C1=O,.,.,-,36,-
C[C@H](CO)N1C[C@H](C)[C@@H](CN(C)C(=O)CCCN(C)C)OCCCC[C@H](C)Oc2ccc(NC(=O)Nc3ccc4c(c3)OCO4)cc2C1=O,.,.,-,.,.
CC(C)(C)OC(=O)N(CCc1ccccc1)Cc1ccccc1OCc1cccc(NC(=O)C2CC2)c1,-,-,-,-,-
COCC(=O)N1C[C@H](C)[C@@H](OC)CN(C)C(=O)c2cc(NC(=O)NC(C)C)ccc2OC[C@H]1C,.,.,-,-,-
SMILES,Rtt109 Vps75,PDI inh,DENV2 CPE,ERp5 inh,SIRT5 block
C[C@H]1CN([C@@H](C)CO)C(=O)c2cccc(NC(=O)Nc3ccccc3)c2O[C@@H]1CN(C)Cc1ccc(C(F)(F)F)cc1,.,.,-,-,-
CCCN1[C@@H]2c3ccc(C4=CCCC4)c(=O)n3C[C@@H]2[C@@H](CO)[C@@H]1C(=O)NCC,.,.,-,-,18
O=C(C[C@H]1CC[C@H]2[C@@H](COC[C@@H](O)CN2Cc2ccccc2)O1)NCCc1ccccc1,.,.,-,-,-
C[C@H](CO)N1C[C@H](C)[C@H](CN(C)C)Oc2cc(C3=CCCC3)ccc2S1(=O)=O,.,.,-,-,-
CN(Cc1ccccc1)S(=O)(=O)c1cccc(C(=O)O)c1,-,-,-,-,31
O=C(C[C@H]1C[C@@H]2c3cc(NC(=O)c4cccnc4)ccc3O[C@@H]2[C@H](CO)O1)NCc1cccc(F)c1,.,.,-,-,-
O=C(C[C@@H]1C[C@@H]2c3cc(NC(=O)Cc4ccncc4)ccc3O[C@@H]2[C@H](CO)O1)NCc1cccnc1,.,.,?,-,-
CS(=O)(=O)Nc1ccc2c(c1)[C@H]1C[C@H](CC(=O)O)O[C@@H](CO)[C@H]1O2,.,.,25,-,-
Cc1nc2ccccc2c(=O)n1-c1ccc(NS(=O)(=O)c2ccc(F)cc2)cc1,-,-,-,-,-
